Assay outcomes deposited in PubChem by NMMLSC.
Shown are actives, neighbours in structure and some others; about 0.92% of the full set was active somewhere.
AGP1 TOR yeast = yeast TOR pathway AGP1-GFP modulation; GFP response vs DMSO, % at 10 µM; 320,000 compounds, 0.02% hits; S. cerevisiae AGP1-GFP multiplex flow cytometry, 3 h; GFP as percent of DMSO wells;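 active = GFP response relative to DMSO above a set limit, near screen average plus 3 SD, cut at about 150% in these data; inconclusive = fewer than 70 cells counted for the yeast strain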;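 also: median GFP channel fluorescence of the gated AGP1 strain per well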
CIT2 TOR yeast = modulators of TOR pathway CIT2-GFP in S. cerevisiae; GFP response vs DMSO, % at 10 µM; S. cerevisiae CIT2-GFP strain, flow cytometry, 3 h; 100 means same as DMSO wells; 320,000 compounds, 0.065% hits;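 active = GFP response relative to DMSO above a set limit, near the screen mean plus 3 SD, cut at about 150% in these data; inconclusive = Fewer than 70 cells measured for a yeast strain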;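 also: ratio of well median GFP fluorescence to mean of DMSO wells on the plate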
LAP4-GFP MLPCN = alters LAP4-GFP fluorescence in TOR pathway yeast screen; GFP response vs DMSO, % at 10 µM; S. cerevisiae LAP4-GFP multiplex, flow cytometry GFP, 3 h; median GFP as percent of DMSO wells; AID 2023; 320,000 compounds, 0.34% hits;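 active = GFP response vs DMSO above a set limit, about the screen mean plus 3 SD, cut at about 150% in these data; inconclusive = under 70 cell events counted for the yeast strain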
MEP2-GFP yeast = yeast TOR pathway MEP2-GFP modulation; S. cerevisiae MEP2-GFP strain, flow cytometry GFP, 3 h; 100% = DMSO control level; GFP response vs DMSO, % at 10 µM; 330,000 compounds, 0.51% hits;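 active = GFP response versus DMSO above a set limit, roughly screen mean plus 3 SD, cut at about 180% in these data; inconclusive = fewer than 70 cells counted for a yeast strain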;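 also: median GFP fluorescence of the barcode-gated MEP2-GFP cells per well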
RPL19A-GFP yeast = alters RPL19A-GFP fluorescence in TOR pathway yeast screen. S. cerevisiae RPL19A-GFP strain, flow cytometry, 3 h; hits give low values. percent response vs DMSO, % at 10 µM. 330,000 compounds, 0.3% hits. AID 2025;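 active = percent response vs DMSO below 50%; inconclusive = fewer than 70 events counted for the yeast strain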;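 also: median channel GFP fluorescence of the barcoded RPL19A-GFP strain; ratio of sample median GFP to plate DMSO average so 100% = DMSO; lower means less RPL19A-GFP as with rapamycin TOR inhibition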
Active calls of the source: *; ? = inconclusive; / = not tested or not shown; [ ] = another dose, or the depositor's remark.

SMILES | AGP1 TOR yeast | CIT2 TOR yeast | LAP4-GFP MLPCN | MEP2-GFP yeast | RPL19A-GFP yeast
CN(Cc1ccccc1F)c1nc(-c2cccnc2)nc2ccccc12 | 79 | 83 | 68 | 88 | 92
COc1ccccc1C1C2=C(CC(C)(C)CC2=O)N(CC(=O)O)C2=C1C(=O)CC(C)(C)C2 | 77 | 94 | 92 | 239* | 54
COc1ccc2ccccc2c1/C=N/Nc1cccc(C(=O)O)c1 | 91 | 92 | 166* | 114 | 102
Cn1cccc1C(=O)C(=O)Nc1ccc(F)c(F)c1 | ? | ? | 125 | 93 | 47*[may fluoresce violet]
O=C(/C(=C/O)N=Nc1ccc(Cl)cc1)c1ccncc1 | 78 | 68 | 203* | 122 | 64
NS(=O)(=O)c1ccc(NC(=S)N2CCC(Cc3ccccc3)CC2)cc1 | 107 | 101 | 106 | 111 | 111
Cc1ccc2c(c1)sc(-c1ccc(N(C)C)cc1)[n+]2C | 68 | 90 | 124 | 125 | 68
OCc1ccccc1SSc1ccccc1CO | 96 | 101 | 192* | 89 | 89
O=C(/C=C(\O)c1ccccc1)C(=O)NNC(=O)c1ccccc1[N+](=O)[O-] | 12 | ? | 96 | 202*[may fluoresce violet] | 63
N#C/C(=N\Nc1cc(Cl)cc(Cl)c1)c1nnc2n1CCCCC2 | 102 | 99 | 108 | 100 | 110
COc1ccc(C(CC(=O)N2CCN(c3ccccc3)CC2)c2c(OC)cc(OC)c3ccc(=O)oc23)cc1 (configuration not stated) | 94 | 124 | 134 | 98 | 100
O=C(Nc1ccccc1N1CCOCC1)c1ccccc1[N+](=O)[O-] | ? | ? | ? | ? | 19*[may fluoresce violet]
CN(Cc1ccccc1C#N)S(=O)(=O)c1cccs1 | 101 | 103 | 99 | 106 | 110
COc1cc2[nH]c(Cl)c([N+](=O)[O-])c2cc1OC | 18 | ? | 97 | 273*[may fluoresce violet] | 52
COC(=O)c1ccc2c(=O)[nH]c(COC(=O)c3c(-c4ccccc4)noc3C)nc2c1 | 99 | 86 | 103 | 99 | 97
Cc1ccc(OCc2nc(-c3cccs3)no2)c([N+](=O)[O-])c1 | 104 | 100 | 109 | 108 | 107
COc1ccc(CCn2c(=N)c(C(=O)NCCN3CCOCC3)cc3c(=O)n4cccc(C)c4nc32)cc1OC | 96 | 94 | 88 | 97 | 98
O=C(Nc1nc(-c2ccccn2)cs1)c1ccc(Br)s1 | 17 | ? | 197*[may fluoresce violet] | 114 | 57
Cc1ccc(N=Cc2nc(-c3ccco3)oc2O)cc1 | 91 | 92 | 119 | 95 | 91
CCOC(=O)c1cc(C)[nH]c(=O)c1C#N | ? | ? | 70 | 680*[may fluoresce violet] | 33*[may fluoresce violet]
CC(=O)c1cccc(NC(=O)Cn2c(=O)oc3cc(S(=O)(=O)N4CCCC4)ccc32)c1 | 102 | 89 | 90 | 101 | 101
CCCN1CCN(C(=O)c2cn(CC(C)C)c(=O)c3cc(OC)c(OC)cc23)CC1 | 77 | 82 | 89 | 110 | 87
CNc1nc(-c2cccs2)cc(C(F)(F)F)c1C#N | 17 | ? | 99 | 592*[may fluoresce violet] | 47*[may fluoresce violet]
COc1ccc(S(=O)(=O)Nc2ccccc2)cc1 | ? | ? | 89 | 208*[may fluoresce violet] | 27*[may fluoresce violet]
Cc1ccc2c(COC(=O)c3ccccc3F)cc(=O)oc2c1 | ? | ? | 85 | 413*[may fluoresce violet] | 55
SMILES | AGP1 TOR yeast | CIT2 TOR yeast | LAP4-GFP MLPCN | MEP2-GFP yeast | RPL19A-GFP yeast
COc1ccc(OCc2nnc(SCC(=O)Nc3ccc(C)cc3)o2)cc1 | 20 | ? | 92 | 195*[may fluoresce violet] | 94
CNc1nc(-c2ccccc2)cc(C(F)(F)F)c1C#N | 23 | 103 | 91 | 220* | 75
COc1ccc(N2CCN(C(=O)Cn3c(=O)[nH]c4ccsc4c3=O)CC2)cc1 | ? | ? | 97 | 573*[may fluoresce violet] | 45*[may fluoresce violet]
Cc1oc2cc(O)ccc2c(=O)c1Oc1ccccc1 | 100 | 104 | 104 | 101 | 101
CC(C)OC(=O)c1cc(NC(=S)Nc2ccc([N+](=O)[O-])cc2)cc(C(=O)OC(C)C)c1 | 26 | ? | 95 | 261*[may fluoresce violet] | 53
CCOC(=O)CNC(=O)c1cn(CC(C)C)c(=O)c2cc(OC)c(OC)cc12 | ? | ? | 76 | 248*[may fluoresce violet] | 41*[may fluoresce violet]
Cc1cccc(NC(=O)CN2NS(=O)(=O)c3ccccc3C2=O)c1 | ? | ? | 123 | 315*[may fluoresce violet] | 16*[may fluoresce violet]
CCCSc1ccc(-c2nn(-c3ccccc3)cc2/C=C(/C#N)C(=O)NCCCOC)cc1 | 100 | 110 | 102 | 108 | 103
Cc1cc(-c2csc3nc[nH]c(=S)c23)cc(C)c1C | 134 | 100 | 142 | 185* | 97
Cc1cccc(OCc2nnc(SCC(=O)N3c4ccccc4CCc4ccccc43)o2)c1 | 26 | ? | 115 | 946*[may fluoresce violet] | 51
CCN(CC)C(=O)c1sc(NC(=O)c2cccs2)c(C#N)c1C | 100 | 103 | 106 | 105 | 101
Cc1cccc(N2CCN(C(=O)c3ccc4c(c3)NC(=O)C(CSCc3cccc(F)c3)N4)CC2C)c1 (configuration not stated) | ? | ? | ? | 188*[may fluoresce violet] | 20*[may fluoresce violet]
COc1cccc(CC(=O)OC(C)C(=O)Nc2ncc(Cl)cc2Cl)c1 (configuration not stated) | 83 | 64 | 170* | 86 | 68
O=C(N/N=C/c1ccccn1)c1sc2ccccc2c1Cl | 100 | 94 | 229* | 105 | 95
COc1ccc(N2C(=O)C(Cl)=C(Nc3ccc(OC)cc3OC)C2=O)cc1 | 89 | 79 | 84 | 91 | 95
COc1ccc(N2CCN(c3ccc(NC(=O)NN)cc3)CC2)cc1 | ? | ? | 87 | 328*[may fluoresce violet] | 45*[may fluoresce violet]
CCN(CC)CC(=O)Nc1ccc(-c2ccc(NC(=O)CN(CC)CC)c(OC)c2)cc1OC | 101 | 92 | 103 | 96 | 96
CCC(C)N(C(=O)c1csnn1)C(C(=O)NCc1ccc(F)cc1)c1ccccc1F (configuration not stated) | 103 | 111 | 87 | 100 | 100
COC(=O)c1nc(-c2ccccc2)n[nH]1 | 97 | 86 | 100 | 106 | 102
COc1cccc(/C=N/Nc2nc(Nc3ccc([N+](=O)[O-])cc3)nc(N3CCCC3)n2)c1O | 106 | 102 | 105 | 108 | 102
COc1ccc(C2C=C(c3ccccc3)Nc3nc(CCCO)nn32)cc1 (configuration not stated) | ? | ? | 92 | 576*[may fluoresce violet] | 44*[may fluoresce violet]
O=C(COC(=O)c1ccco1)NCc1cccs1 | / | ? | 93 | 355*[may fluoresce violet] | 28*[may fluoresce violet]
O=C(Cn1cnc2ccccc2c1=O)c1cccs1 | 93 | 98 | 94 | 97 | 93
O=C(Cc1ccc([N+](=O)[O-])cc1)Nc1cc(C(F)(F)F)cc(C(F)(F)F)c1 | 102 | 96 | 106 | 98 | 98
COC(=O)c1sc(-c2ccc(C(C)(C)C)cc2)cc1NC(=O)CSCC(=O)O | 126 | 107 | 125 | 106 | 101
CSc1ccccc1C(=O)N(CC1CCCO1)c1c(N)n(Cc2ccccc2)c(=O)[nH]c1=O (configuration not stated) | 102 | 97 | 102 | 95 | 93
